Results filed as inconclusive are left out. Calls of active or inactive are those of the source. Unless noted, the call rests on the fitted dose curve; in most records, active means well fitted curve in the direction sought with a large enough effect; inconclusive means small, poorly fitted or top-dose-only effect, or another doubt; inactive means no such curve, though single readings can be large; an effect the other way counts as inactive or inconclusive.

Assay [1] can be described thus: qHTS for differential inhibitors of proliferation of Plasmodium falciparum line HB3 (AID 1886).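 Further: parasites grown with compound for 72 h before SYBR Green readout.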 Further: potency means the concentration at half of the fitted maximal effect. The conditions noted are these: Potency: Plasmodium falciparum HB3 proliferation inhibition. A general note: In qHTS, concentration-response curves come from the screen itself.
Assay [2] addresses Ferritin light chain (Equus caballus) (UniProt P02791). Description: qHTS Validation Assay for Identification of Novel General Anesthetics (AID 2323). Further: series mostly up to about 77 µM. Summed up: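 Competitive displacement of profluorescent 1-aminoanthracene (1-AMA, 50% saturated solution in PBS) from 10 uM horse-spleen apoferritin. Compounds incubated 10 min at room temperature; fluorescence read at 380 nm excitation/535 nm emission, normalized to free 1-AMA and complex, fitted with four-parameter Hill equation.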

The nature of assay [3]: Cytometric Cell-Based qHTS for Inhibitors of the mTORC1 Signaling Pathway in MEF (Tsc2-/-, p53-/-) Cells (AID 2660).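 Further: Tsc2 and p53 null MEFs carrying empty vector with compound for 24 h; percent of cells above a phospho-rpS6 to PI ratio cutoff in each well; series mostly up to about 38 µM.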 The method in brief:
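Cells are plated, treated with compound for 24 hrs at 37 degree Celsius, then fixed, blocked and immunostained for phospho-rpS6 Ser235/236. Propidium iodide counterstain follows. Per-well % positive cells is derived from the PI-normalized phospho-S6 signal.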

Assay [4] can be described thus: High Content Imaging Cell-Based qHTS for Inhibitors of the mTORC1 Signaling Pathway in MEF (Tsc2-/-, p53-/-) Cells (AID 2666).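 Further: percent of cells scored positive for phospho-rpS6 Ser235/236 immunostaining by imaging.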 The method in brief:
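MEF Tsc2-/- p53-/- (empty vector), DMEM/10% FBS; cpd 24 h 37 °C; PFA fix, Alexa-488 p-rpS6 S235/236 Ab, Hoechst; imaged; rapamycin-defined inhibition; % positive cells/well.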

Assay [5] in a line: High Content Imaging Cell-Based qHTS for Inhibitors of the mTORC1 Signaling Pathway in MEF Cells (AID 2667).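 Further: Tsc2-/- p53-/- MEFs stably re-expressing wild-type Tsc2 exposed 24 h; series mostly up to about 38 µM.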 Summed up:
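Read-out is the share of phospho-rpS6-positive cells per well, from Hoechst-normalized Alexa-488 Ser235/236 staining imaged on IN Cell. Cells: WT Tsc2-expressing Tsc2-/-, p53-/- MEFs exposed to compound for 24 hrs.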

Assay [6] in a line: Cytometry Cell-Based qHTS for Inhibitors of the mTORC1 Signaling Pathway in MEF cells (AID 2668).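 Further: Tsc2-/- p53-/- mouse embryonic fibroblasts stably re-expressing wild-type Tsc2; percent cells positive for phospho-rpS6 Ser235/236 relative to propidium iodide stain; series mostly up to about 38 µM.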 The method in brief:
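WT MEFs (Tsc2-/-, p53-/- stably re-expressing WT Tsc2) in DMEM + 10% FBS received compounds 24 hrs after plating, for 24 hrs at 37 degree Celsius. Fixed cells stained with Alexa-488 anti-phospho-rpS6 Ser235/236 and propidium iodide; laser-scanning cytometry read-out.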

The nature of assay [7]: Validation screen for small molecules that induce DNA re-replication in MCF 10A normal breast cells (AID 463097). Further: nearly all actives have a fitted effect of over 60% in size. Further: potency means the concentration at half of the fitted maximal effect. The method in brief:
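Readout: Hoechst nuclear fluorescence intensity, 405 ex / 500-530 em, by scanning plate imager; re-replication scored as increase in nuclei with elevated DNA content. Cells exposed to compound 48 hr, 37 C, 5% CO2 beforehand.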

In assay [8] the target is DNA polymerase III PolC-type (Bacillus subtilis (strain 168)) (UniProt P13267). As to the kind of experiment: qHTS Validation Assay for the Inhibitors of DNA Replication in Gram-Positive Bacteria (AID 485295).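 Further: PicoGreen fluorescence of double-stranded DNA made on primed circular M13 template; series mostly up to about 57 µM.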 Summed up:
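Reconstituted B. subtilis holoenzyme (Pol III, beta clamp, SSB, primase) was preincubated with compound at room temperature, then given single-stranded circular M13Gori plus dNTPs and NTPs. EDTA-containing PicoGreen stopped the reaction, and dsDNA product was read by fluorescence.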

Assay [9] concerns the target Tumor susceptibility gene 101 protein (Homo sapiens) (UniProt Q99816). Description: qHTS Validation Assay for Iinhibitors of HIV-1 Budding by Blocking the Interaction of PTAP/TSG101 (AID 485342; calls by dose curve). The method in brief: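 Tsg101 binding domain (10 uM final) in pH 7.5 HEPES/NaCl/Tween 20/EDTA/TCEP buffer was mixed with pin-transferred compounds, then FITC-labeled PTAP peptide (50 nM final) was added; after 20 min at r.t., fluorescence polarization was read.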

Assay [10] is described as follows: qHTS Validation Assay to Find Inhibitors of Chronic Active B-Cell Receptor Signaling (AID 485345; active means well fitted curve in the direction sought with a large enough effect in the main read-out, with a control signal flat, not every such curve was filed as active). Summed up:
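TMD8 ABC-DLBCL cells stably carrying doxycycline-inducible IkappaBalpha–green luciferase fusion plus unfused red luciferase; compounds 46 uM to 3 nM, 4 h at 37C with doxycycline. Corrected green/red luminescence ratio normalized to 10 uM MG-132 and basal cell wells; curves fitted.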

In assay [11] the target is Beta-2 adrenergic receptor (Homo sapiens) (UniProt P07550). Description: qHTS validation assay of beta-arrestin-biased ligands of beta2-adrenergic receptor (AID 485366). The method in brief:
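Compound series up to 46 microM applied to beta2-AR/beta-arrestin Tango cells, 18 hr, 37 degrees C, 5% CO2. Read-out: tTA-driven luciferase luminescence, converted to %Activity; concentration-response curves assigned curve classes.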

Assay [12] can be described thus: Quantitative high throughput screen for delayed death inhibitors of the malarial parasite plastid, 96 hour incubation (AID 488745). Further: nearly all actives have a fitted effect of over 70% in size. Further: potency means the concentration at half of the fitted maximal effect. Summed up: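 Readout is firefly luciferase luminescence from an integrated reporter in P. falciparum; lower signal marks inhibited growth. Cultures at 2% hematocrit and 0.1% parasitemia were treated with compound across two generations (96 h, 37 C, 5% CO2).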

Assay [13] is described as follows: Quantitative high throughput screen for delayed death inhibitors of the malarial parasite plastid, 48 hour incubation (AID 488752). Further: nearly all actives have a fitted effect of over 65% in size. Further: potency means the concentration at half of the fitted maximal effect. The method in brief:
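First, compound was pinned into RPMI 1640 medium containing 0.5% Albumax. Next, reporter-parasite-infected erythrocytes were added to 2% hematocrit and 0.1% parasitemia. After 48 h at 37 C under 5% CO2, luciferase detection reagent was added and luminescence read.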

The target in assay [14] is Thioredoxin reductase 1, cytoplasmic (Rattus norvegicus) (UniProt O89049). As to the kind of experiment: qHTS Assay for Substrates of Mammalian Selenoprotein Thioredoxin Reductase 1 (TrxR1) (AID 488772).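 Further: series mostly up to about 57 µM; a drop in NADPH fluorescence below the no-compound background marks a TrxR1 substrate.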 Summed up:
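In this dual-purpose format, potential substrates are identified from the first fluorescence read after selenite addition, not from the 8-minute delta. Rat enzyme is preincubated with NADPH and then with compound at ~22 deg C.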

Assay [15] has as its target ATP-dependent DNA helicase Q1 (Homo sapiens) (UniProt P46063). Description: qHTS Validation Assay for Inhibitors of RecQ-Like Dna Helicase 1 (RECQ1) (AID 2353). Summed up:
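RECQ1T1 50 nM; forked duplex (20 bp + 30-nt ss tails) 200 nM, ATP 2 mM final; pH 8.0, 2 mM MgCl2, 2.5 ug/ml poly(dI-dC); 15 min compound preincubation; discontinuous kinetic read over 2 h at RT.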

Assay [16] concerns the target RecQ-like DNA helicase BLM (Homo sapiens) (UniProt P54132). As to the kind of experiment: qHTS Validation Assay for Inhibitors of Bloom's syndrome helicase (BLM) (AID 2364). Summed up:
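50 nM BLM preincubated 15 min at room temperature with compound in pH 8.0 Tris buffer containing 2.5 ug/ml poly(dI-dC); started with 200 nM TAMRA/BHQ-2 forked duplex and 2 mM ATP (final). Unwinding read as TAMRA fluorescence increase, two reads 2 h apart.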

Assay [17] has as its target Ubiquitin carboxyl-terminal hydrolase 2 (Homo sapiens) (UniProt O75604). Description: qHTS Validation Assay for Inhibitors of Ubiquitin-specific Protease USP2a Using CHOP2 as the Reporter (AID 463106). The method in brief:
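Fluorescence read-out at Ex 485nm/Em 531nm after 60min RT, following addition of 25nM Ub-CHOP2 plus 25nM reporter substrate to USP2 core (10nM) pretreated 30min with compound. Data normalized to NEM full inhibition; concentration-response curves fitted.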

Assay [18] deals with ATP-dependent 6-phosphofructokinase (Trypanosoma brucei brucei) (UniProt O15648). Description: qHTS Validation Assay to Find Inhibitors of T. brucei phosphofructokinase (AID 485368). The settings on record: outcome: dose series up to 57.5 µM. Summed up:
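qHTS format, up to 57 uM. PFK 1.25 nM; F6P 0.5 mM; ATP 0.1 mM; 5 mM MgCl2, 0.01% Tween20, 0.1% BSA; 0.1 M TEA pH 8.0; 45 min RT; ADP-Glo readout; no-enzyme control = full inhibition.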

Sequence of ATP-dependent DNA helicase Q1 (Homo sapiens) (P46063 whole entry, looked up): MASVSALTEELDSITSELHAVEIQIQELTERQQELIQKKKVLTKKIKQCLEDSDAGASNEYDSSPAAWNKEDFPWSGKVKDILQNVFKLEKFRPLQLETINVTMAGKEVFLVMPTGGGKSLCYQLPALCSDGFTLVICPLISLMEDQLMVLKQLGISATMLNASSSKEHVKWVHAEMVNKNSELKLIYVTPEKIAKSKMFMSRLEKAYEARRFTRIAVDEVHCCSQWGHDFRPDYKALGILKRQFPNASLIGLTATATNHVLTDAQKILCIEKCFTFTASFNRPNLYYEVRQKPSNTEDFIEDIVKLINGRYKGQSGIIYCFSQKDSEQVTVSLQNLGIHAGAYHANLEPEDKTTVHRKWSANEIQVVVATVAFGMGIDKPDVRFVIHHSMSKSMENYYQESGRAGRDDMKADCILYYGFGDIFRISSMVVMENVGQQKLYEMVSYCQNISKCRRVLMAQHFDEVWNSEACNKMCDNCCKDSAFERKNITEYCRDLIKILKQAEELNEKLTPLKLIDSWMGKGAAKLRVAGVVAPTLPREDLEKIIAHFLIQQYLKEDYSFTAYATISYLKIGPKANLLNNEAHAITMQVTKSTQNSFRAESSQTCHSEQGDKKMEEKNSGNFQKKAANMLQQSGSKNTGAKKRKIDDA
Sequence of Beta-2 adrenergic receptor (Homo sapiens) (P07550 whole entry, looked up): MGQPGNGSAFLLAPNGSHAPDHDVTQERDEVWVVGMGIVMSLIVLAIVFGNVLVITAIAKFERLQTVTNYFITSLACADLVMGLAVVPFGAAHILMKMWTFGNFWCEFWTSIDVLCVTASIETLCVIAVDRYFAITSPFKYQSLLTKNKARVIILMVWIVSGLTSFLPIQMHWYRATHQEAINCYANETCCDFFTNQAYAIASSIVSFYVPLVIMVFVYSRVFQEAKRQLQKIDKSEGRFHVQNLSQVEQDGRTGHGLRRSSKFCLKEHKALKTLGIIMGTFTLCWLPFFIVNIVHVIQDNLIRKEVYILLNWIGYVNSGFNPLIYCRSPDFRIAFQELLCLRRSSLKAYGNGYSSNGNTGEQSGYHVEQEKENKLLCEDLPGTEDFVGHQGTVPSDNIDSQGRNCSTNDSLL
Sequence of ATP-dependent 6-phosphofructokinase (Trypanosoma brucei brucei) (O15648 whole entry, looked up): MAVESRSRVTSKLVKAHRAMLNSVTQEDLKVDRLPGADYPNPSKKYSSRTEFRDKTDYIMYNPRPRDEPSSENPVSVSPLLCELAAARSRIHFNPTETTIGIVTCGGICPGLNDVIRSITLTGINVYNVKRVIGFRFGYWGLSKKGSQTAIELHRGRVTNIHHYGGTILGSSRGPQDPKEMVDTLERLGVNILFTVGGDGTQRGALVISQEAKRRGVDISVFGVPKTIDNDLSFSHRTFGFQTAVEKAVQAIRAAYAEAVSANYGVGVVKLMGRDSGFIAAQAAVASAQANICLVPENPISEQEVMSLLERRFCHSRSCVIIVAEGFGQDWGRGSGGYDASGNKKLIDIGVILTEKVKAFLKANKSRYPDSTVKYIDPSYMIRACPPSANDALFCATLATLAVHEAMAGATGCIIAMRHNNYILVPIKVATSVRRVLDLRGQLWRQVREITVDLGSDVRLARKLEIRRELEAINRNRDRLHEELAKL
Sequence of RecQ-like DNA helicase BLM (Homo sapiens) (P54132 whole entry, looked up): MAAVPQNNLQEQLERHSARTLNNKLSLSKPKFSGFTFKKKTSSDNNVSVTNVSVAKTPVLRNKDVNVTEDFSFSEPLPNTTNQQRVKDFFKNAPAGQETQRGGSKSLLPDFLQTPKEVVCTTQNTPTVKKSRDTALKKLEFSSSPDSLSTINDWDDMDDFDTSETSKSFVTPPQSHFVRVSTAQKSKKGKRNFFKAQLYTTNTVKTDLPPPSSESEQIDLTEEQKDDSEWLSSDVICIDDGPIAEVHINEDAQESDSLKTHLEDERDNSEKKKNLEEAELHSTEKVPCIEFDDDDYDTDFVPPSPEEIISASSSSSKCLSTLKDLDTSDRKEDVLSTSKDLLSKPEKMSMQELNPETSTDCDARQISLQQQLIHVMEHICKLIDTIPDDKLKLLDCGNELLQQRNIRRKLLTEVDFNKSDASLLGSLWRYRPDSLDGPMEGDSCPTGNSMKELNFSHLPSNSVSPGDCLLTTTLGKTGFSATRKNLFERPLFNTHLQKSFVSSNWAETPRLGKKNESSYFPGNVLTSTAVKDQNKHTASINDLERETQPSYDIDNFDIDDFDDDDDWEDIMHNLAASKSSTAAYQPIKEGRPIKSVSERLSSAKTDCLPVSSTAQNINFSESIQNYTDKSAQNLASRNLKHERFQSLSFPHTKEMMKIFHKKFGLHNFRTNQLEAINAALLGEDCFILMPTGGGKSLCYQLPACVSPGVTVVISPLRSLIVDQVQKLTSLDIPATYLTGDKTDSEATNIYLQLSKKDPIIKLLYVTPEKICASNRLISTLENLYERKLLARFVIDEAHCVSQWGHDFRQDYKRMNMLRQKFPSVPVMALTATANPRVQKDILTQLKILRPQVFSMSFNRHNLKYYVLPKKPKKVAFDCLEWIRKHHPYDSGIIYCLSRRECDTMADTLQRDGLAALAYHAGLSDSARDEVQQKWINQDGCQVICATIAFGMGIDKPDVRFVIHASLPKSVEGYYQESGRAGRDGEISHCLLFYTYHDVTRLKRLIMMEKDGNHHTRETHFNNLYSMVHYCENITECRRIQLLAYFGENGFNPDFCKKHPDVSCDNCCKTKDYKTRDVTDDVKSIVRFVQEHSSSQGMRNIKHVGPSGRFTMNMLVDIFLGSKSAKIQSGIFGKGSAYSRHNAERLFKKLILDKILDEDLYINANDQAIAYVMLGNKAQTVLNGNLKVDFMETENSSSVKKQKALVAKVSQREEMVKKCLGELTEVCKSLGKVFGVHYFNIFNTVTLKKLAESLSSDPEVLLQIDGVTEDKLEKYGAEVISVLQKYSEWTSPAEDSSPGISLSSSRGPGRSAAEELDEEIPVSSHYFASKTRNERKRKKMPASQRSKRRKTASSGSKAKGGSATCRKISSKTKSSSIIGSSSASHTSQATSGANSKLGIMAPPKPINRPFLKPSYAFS
Sequence of DNA polymerase III PolC-type (Bacillus subtilis (strain 168)) (P13267 whole entry, looked up): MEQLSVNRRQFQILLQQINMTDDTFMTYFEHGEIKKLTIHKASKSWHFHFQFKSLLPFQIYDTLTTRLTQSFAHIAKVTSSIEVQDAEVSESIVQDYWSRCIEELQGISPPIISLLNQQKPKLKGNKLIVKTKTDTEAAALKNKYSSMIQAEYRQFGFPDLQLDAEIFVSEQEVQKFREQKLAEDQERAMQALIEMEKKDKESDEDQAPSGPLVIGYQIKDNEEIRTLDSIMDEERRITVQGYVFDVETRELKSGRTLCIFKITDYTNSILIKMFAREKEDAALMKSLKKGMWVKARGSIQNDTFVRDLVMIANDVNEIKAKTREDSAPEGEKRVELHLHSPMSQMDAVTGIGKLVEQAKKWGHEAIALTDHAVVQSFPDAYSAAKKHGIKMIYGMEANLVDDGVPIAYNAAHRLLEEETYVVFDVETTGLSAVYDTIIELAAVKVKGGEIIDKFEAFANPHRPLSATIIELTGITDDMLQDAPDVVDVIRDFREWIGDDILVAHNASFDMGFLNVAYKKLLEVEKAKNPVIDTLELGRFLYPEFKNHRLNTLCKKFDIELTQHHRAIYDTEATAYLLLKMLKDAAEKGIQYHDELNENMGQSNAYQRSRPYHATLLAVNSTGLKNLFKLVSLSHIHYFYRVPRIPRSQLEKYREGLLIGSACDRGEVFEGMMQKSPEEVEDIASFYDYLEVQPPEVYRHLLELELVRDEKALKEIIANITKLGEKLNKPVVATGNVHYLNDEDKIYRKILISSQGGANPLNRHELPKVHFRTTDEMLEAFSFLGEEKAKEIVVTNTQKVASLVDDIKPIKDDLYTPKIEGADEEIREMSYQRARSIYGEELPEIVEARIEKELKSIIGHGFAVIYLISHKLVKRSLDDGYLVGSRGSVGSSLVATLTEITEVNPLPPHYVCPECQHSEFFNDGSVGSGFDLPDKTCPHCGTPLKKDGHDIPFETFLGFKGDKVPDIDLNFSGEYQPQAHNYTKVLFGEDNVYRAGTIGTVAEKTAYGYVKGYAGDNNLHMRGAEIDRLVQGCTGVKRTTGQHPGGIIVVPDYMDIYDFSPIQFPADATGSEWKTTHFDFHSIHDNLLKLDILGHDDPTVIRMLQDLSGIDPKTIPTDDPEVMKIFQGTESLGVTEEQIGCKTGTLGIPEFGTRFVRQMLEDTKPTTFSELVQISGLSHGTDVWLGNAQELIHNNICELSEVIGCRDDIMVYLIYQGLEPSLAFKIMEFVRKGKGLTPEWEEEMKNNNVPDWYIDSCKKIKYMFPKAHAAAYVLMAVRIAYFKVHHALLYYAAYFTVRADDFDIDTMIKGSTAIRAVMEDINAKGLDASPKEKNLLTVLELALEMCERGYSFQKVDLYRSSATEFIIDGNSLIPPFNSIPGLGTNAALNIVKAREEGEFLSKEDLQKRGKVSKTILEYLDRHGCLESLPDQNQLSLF
Sequence of Ferritin light chain (Equus caballus) (P02791 2-175 limits assumed): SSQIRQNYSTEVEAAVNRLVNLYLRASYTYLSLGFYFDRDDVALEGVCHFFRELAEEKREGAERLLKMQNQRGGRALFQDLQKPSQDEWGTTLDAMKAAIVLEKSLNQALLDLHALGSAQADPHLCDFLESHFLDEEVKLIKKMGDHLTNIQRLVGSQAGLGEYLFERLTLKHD
Sequence of Thioredoxin reductase 1, cytoplasmic (Rattus norvegicus) (O89049 whole entry, looked up): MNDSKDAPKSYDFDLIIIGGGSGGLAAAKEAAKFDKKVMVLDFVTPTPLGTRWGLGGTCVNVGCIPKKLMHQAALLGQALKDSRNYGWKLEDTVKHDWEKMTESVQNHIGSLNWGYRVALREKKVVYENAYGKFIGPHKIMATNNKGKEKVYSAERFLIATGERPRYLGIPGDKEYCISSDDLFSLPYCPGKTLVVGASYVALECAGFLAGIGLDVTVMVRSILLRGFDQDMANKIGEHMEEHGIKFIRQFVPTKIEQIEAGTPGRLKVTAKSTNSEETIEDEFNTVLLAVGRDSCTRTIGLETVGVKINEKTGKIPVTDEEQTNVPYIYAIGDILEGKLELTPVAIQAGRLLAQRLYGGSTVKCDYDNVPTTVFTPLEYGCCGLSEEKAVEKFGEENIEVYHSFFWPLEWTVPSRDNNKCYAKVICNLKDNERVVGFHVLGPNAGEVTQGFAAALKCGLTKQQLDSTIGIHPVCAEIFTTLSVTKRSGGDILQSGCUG

Turning to `Cc1nnc(SCC2=C(C(=O)O)N3C(=O)[C@@H](NC(=O)Cn4cnnn4)[C@H]3SC2)s1`, the Potency entry in [1], in assay [4], in assay [5], in assay [6], in assay [7] and in assay [8] was “inactive” each time. For the same compound, the Potency result in [10], in assay [12] and in [13] was “inactive” each time. The compound was called inactive in assay [2], in assay [3], in assay [9], in assay [11] and in assay [14].
Regarding `Nc1nc(N)c2nc(-c3ccccc3)c(N)nc2n1`, the results for the Potency in assay [1] and in [12] were 12.6 µM (active) and 8.28 µM (active), respectively. Besides, the Potency entry in assay [15], in assay [16], in [4], in assay [5] and in assay [8] was “inactive” in each case. The result in [3], in assay [17], in assay [9], in [11] and in [14] was inactive.
Turning to `CCc1cccc(N(C)C(N)=Nc2cccc3ccccc23)c1`, in assay [1], the Potency was 11.2 µM (active). The Potency entry in [15], in assay [16], in [4], in assay [7], in assay [8] and in [13] was “inactive” throughout. Further, the compound was classed as inactive in assay [3], in assay [17], in [9], in assay [11] and in [14].
For the compound `CN1CCN(C2=Nc3ccccc3Oc3ccc(Cl)cc32)CC1`, the Potency in assay [1] is 10 µM (active). In addition, the call in [3], in [17], in assay [9], in assay [11], in assay [18] and in assay [14] was inactive. Also, the Potency entry in assay [4], in [5], in [6], in [7], in [8] and in assay [10] was “inactive” each time.
Regarding `CN(C)CCCN1c2ccccc2Sc2ccccc21`, the Potency in assay [1] is 10 µM (active). The call in assay [2], in assay [3], in assay [17], in [9], in [11] and in assay [14] was inactive. In addition, the Potency result in [16], in [4], in assay [7], in assay [8], in assay [12] and in [13] was “inactive” throughout.
For `C[N+](C)(C)CCOC(=O)CCC(=O)OCC[N+](C)(C)C`, the Potency result in [1], in [4], in [5], in assay [6], in [7] and in assay [8] was “inactive” each time. The Potency result in assay [10], in [12] and in assay [13] was “inactive” in each case. For the same compound, the compound was called inactive in assay [2], in assay [3], in assay [17], in assay [9], in [11] and in assay [18]. Also, the compound was classed as inactive in [14].
`CC(C)(C)NCC(O)c1cc(O)cc(O)c1` (stereo unspecified): the Potency entry in [1], in assay [4], in assay [5], in assay [6], in [7] and in assay [8] was “inactive” throughout. The Potency entry in assay [10], in assay [12] and in [13] was “inactive” throughout. Further, the outcome in [2], in assay [3], in assay [17], in [9] and in assay [14] was inactive.
As to `Cc1ccc(Cl)c(Nc2ccccc2C(=O)O)c1Cl`, the Potency result in assay [1], in assay [4], in assay [5], in assay [6], in assay [8] and in assay [12] was “inactive” throughout. In addition, the Potency result in [13] was “inactive”. Moreover, the call in assay [2], in assay [3], in assay [17], in [9], in assay [11] and in assay [18] was inactive. Further, in assay [14], the call was inactive. In addition, the Potency in assay [7] was 14.1 µM (active).
With `Cc1cc(C)c(/C=C2\C(=O)Nc3ccccc32)[nH]1`, the Potency result in assay [1], in [4], in assay [5], in assay [8] and in assay [12] was “inactive” in each case. The call in assay [2], in assay [3], in assay [11], in assay [18] and in assay [14] was inactive.
As for `COC(=O)[C@H]1[C@H]2C[C@@H]3c4[nH]c5cc(OC)ccc5c4CCN3C[C@H]2C[C@@H](OC(=O)c2cc(OC)c(OC)c(OC)c2)[C@@H]1OC`, the Potency in [1] is 1.26 µM (active); in [7], 11.2 µM (active); in [12], 0.928 µM (active); in assay [13], 1.47 µM (active). The result in assay [2], in assay [3], in assay [17], in assay [9], in [11] and in assay [14] was inactive. The Potency result in assay [4], in [5], in assay [6] and in assay [8] was “inactive” in each case.
As to `CC(=O)Oc1cc(C(C)C)c(OCCN(C)C)cc1C`, the Potency entry in assay [1], in [4], in [5], in assay [6], in assay [7] and in assay [8] was “inactive” in each case. The Potency result in [10], in assay [12] and in [13] was “inactive” in each case. The compound was called inactive in [2], in [3], in assay [17], in assay [9], in assay [11] and in assay [18]. Moreover, in assay [14], the call was inactive.
As for `CN(C)CC[C@@H](c1ccc(Br)cc1)c1ccccn1`, the Potency entry in assay [1], in assay [16], in assay [4], in assay [5], in assay [6] and in [7] was “inactive” throughout. For the same compound, the Potency result in assay [8], in assay [10], in [12] and in assay [13] was “inactive” throughout. Besides, the compound was classed as inactive in assay [2], in assay [3], in assay [17], in [9], in [11] and in assay [14].
`CN(C)CC/C=C1\c2ccccc2COc2ccccc21`: the compound was classed as inactive in assay [2], in assay [3], in [17], in [9], in assay [11] and in [14]. In addition, the Potency entry in assay [15], in assay [16], in [4], in assay [5], in [6] and in assay [7] was “inactive” in each case. Further, the Potency entry in assay [8], in [10], in assay [12] and in assay [13] was “inactive” throughout.
